# This is part of a sample that, as a whole, favours compounds with a hit. Of some 83,000 tested, about 20% had one in any assay.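 Single-dose data. Exposure time 48 hours. Values below 10 considered active.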 Calls of active or inactive are those of the source.
# Tested on: UO-31 renal
# Assay: NCI-60 one-dose screen, 48 h (100 = growth as untreated, 0 = no growth, -100 = all killed)
# Conditions: 10 µM unless noted
row,Compound,growth
1,CCCCCCCCCCCCCCCCCC(=O)Nc1ccc(O)cc1,52.5% (inactive)
2,COc1cc(C(=O)Nc2ccc(N(C)C)cc2)cc(OC)c1OC,85.8% (inactive)
3,CC(=O)O.[In],88.4% (inactive)
4,CCn1cnc(C[C@H](NC(=O)[C@@H](NC(=O)Nc2cc(C(F)(F)F)cc(C(F)(F)F)c2)C(C)(C)C)C(=O)OC)c1,-94.1% [100 µM] (active)
5,CC(O)c1cc[cH-]c1.[Fe+2].c1cc[cH-]c1 (centres undefined),86.5% (inactive)
6,CC(=O)Nc1ccc(S(=O)(=O)Cl)cc1,97.2% (inactive)
7,O=C(OCC1CC2(Cl)C(Cl)=C(Cl)C1(Cl)C2(Cl)Cl)C1C(C(=O)OCC2CC3(Cl)C(Cl)=C(Cl)C2(Cl)C3(Cl)Cl)C2(Cl)C(Cl)=C(Cl)C1(Cl)C2(Cl)Cl (centres undefined),91.8% (inactive)
8,COc1ccc(/C=C/C(=O)/C=C/c2cc3ccccc3[nH]c2=O)cc1,94.4% (inactive)
9,CC(=O)NCCN,98.4% (inactive)
10,NC(CSC(c1ccccc1)(c1ccccc1)c1ccccc1)C(=O)NCC(=O)O (centres undefined),84.4% (inactive)
11,CC(Br)c1nc2ccccc2cc1C(N)=O (centres undefined),92.6% (inactive)
12,CC(C)(C)c1cc(C[P+](c2ccc(Cl)cc2)(c2ccc(Cl)cc2)c2ccc(Cl)cc2)cc(C(C)(C)C)c1O,64.4% (inactive)
13,CC(C)OCC1CO1 (centres undefined),95.8% (inactive)
14,N#CCc1ncc(-c2ccc(C(F)(F)F)cc2)c(NC2CCCCCC2)n1,29.8% [100 µM] (inactive)
15,O=C(NCCNCCO)c1cc([N+](=O)[O-])cc([N+](=O)[O-])c1O,95.9% (inactive)
16,CCCCS(=O)(=O)c1cc(Nc2ccc(O)c3c2C(=O)c2ccccc2C3=O)ccc1C,54.8% (inactive)
17,Cn1c2ccccc2c2ccccc21,75% (inactive)
18,CCCCCCCCC(=O)Nc1ccc(O)cc1,61.9% (inactive)
19,CCCCN(CCCC)c1ccc(C(=O)O)cc1,82.9% (inactive)
20,CCCCCCCCCCCCCCCCCCOP(=O)(O)O,86.8% (inactive)

row,Compound,growth
1,COC1=CC(c2ccc[nH]2)=N/C1=C\c1[nH]c(C)c(C(=O)CCCCC(=O)NC(C)(C)C)c1C,18% (inactive)
2,O=C(CCC(=O)N(CCO)CCO)N(CCO)CCO,86% (inactive)
3,O=C(CCl)NC1c2ccccc2Oc2ccccc21,92.1% (inactive)
4,O=P(OCCCl)(OCCCl)C(O)c1ccccc1Cl (centres undefined),80.2% (inactive)
5,Oc1ccc(Br)cc1/C=N/NC(=S)NC12CC3CC(CC(C3)C1)C2,-2.23% (active)
6,O=C1C(=O)c2ccccc2C(O)=C1CCCc1ccc(Oc2ccccc2)cc1,43.5% (inactive)
7,O=C(O)COc1ccc([N+](=O)[O-])cc1Cl,105% (inactive)
8,CC(=O)N(N=O)c1ccc([N+](=O)[O-])cc1Cl,57.3% (inactive)
9,COC(=O)c1cc(Nc2ccc(O)c3c2C(=O)c2c([N+](=O)[O-])ccc(O)c2C3=O)cc(C(=O)OC)c1,67.1% (inactive)
10,COC(=O)C(N)CC(C)C (centres undefined),90.5% (inactive)
11,CC(C)(CNC1CCCCC1)OC(=O)c1ccccc1,77.2% (inactive)
12,COc1ccc(-c2nnc(SCC(=O)Nc3ccc(C(=O)/C=C/c4cc(OC)c(OC)c(OC)c4)cc3)n2-c2ccccc2)cc1OC,67.5% [100 µM] (inactive)
13,CCCCCCC(C(=O)OCC)(C(=O)OCC)C1CCCCCC1,90.6% (inactive)
14,O=C(NC1CCN(Cc2ccccc2)CC1)c1cc(-c2cccnc2)nc2ccc(Cl)cc12,69.2% (inactive)
15,CC(=O)CC(=O)OC/C=C(/C)CCC=C(C)C,102% (inactive)
16,CCn1cnc(C[C@H](NC(=O)[C@@H](NC(=O)Nc2cc(C(F)(F)F)cc(C(F)(F)F)c2)C(C)C)C(=O)OC)c1,-97% [100 µM] (active)
17,CN(C)CCOC(=O)C(C)(C)C,89.9% (inactive)
18,CCCCCCCCCCCCCCCCNC(=S)N/N=C/c1ccc(O)cc1O,49.8% (inactive)
19,CC(=O)C(CO)C(=O)Nc1ccccc1 (centres undefined),106% (inactive)
20,COC(=O)[C@H](Cc1cn(C)cn1)NC(=O)[C@H](Cc1c[nH]c2ccccc12)NC(=O)Nc1cc(C(F)(F)F)cc(C(F)(F)F)c1,22.5% [100 µM] (inactive)

# Tested on: TK-10 renal
# Assay: as above
# Conditions: 10 µM unless noted
row,Compound,growth
1,CCCCCCCCCCCCCCCCCC(=O)Nc1ccc(O)cc1,85.3% (inactive)
2,CC(=O)O.[In],100% (inactive)
3,CCn1cnc(C[C@H](NC(=O)[C@@H](NC(=O)Nc2cc(C(F)(F)F)cc(C(F)(F)F)c2)C(C)(C)C)C(=O)OC)c1,-97.6% [100 µM] (active)
4,CC(O)c1cc[cH-]c1.[Fe+2].c1cc[cH-]c1 (centres undefined),96% (inactive)
5,CC(=O)Nc1ccc(S(=O)(=O)Cl)cc1,100% (inactive)
6,O=C(OCC1CC2(Cl)C(Cl)=C(Cl)C1(Cl)C2(Cl)Cl)C1C(C(=O)OCC2CC3(Cl)C(Cl)=C(Cl)C2(Cl)C3(Cl)Cl)C2(Cl)C(Cl)=C(Cl)C1(Cl)C2(Cl)Cl (centres undefined),105% (inactive)
7,COc1ccc(/C=C/C(=O)/C=C/c2cc3ccccc3[nH]c2=O)cc1,118% (inactive)
8,CC(=O)NCCN,109% (inactive)
9,NC(CSC(c1ccccc1)(c1ccccc1)c1ccccc1)C(=O)NCC(=O)O (centres undefined),98.8% (inactive)
10,CC(Br)c1nc2ccccc2cc1C(N)=O (centres undefined),96.8% (inactive)
11,CC(C)(C)c1cc(C[P+](c2ccc(Cl)cc2)(c2ccc(Cl)cc2)c2ccc(Cl)cc2)cc(C(C)(C)C)c1O,105% (inactive)
12,CC(C)OCC1CO1 (centres undefined),107% (inactive)
13,N#CCc1ncc(-c2ccc(C(F)(F)F)cc2)c(NC2CCCCCC2)n1,61.2% [100 µM] (inactive)
14,O=C(NCCNCCO)c1cc([N+](=O)[O-])cc([N+](=O)[O-])c1O,101% (inactive)
15,CCCCS(=O)(=O)c1cc(Nc2ccc(O)c3c2C(=O)c2ccccc2C3=O)ccc1C,116% (inactive)
16,Cn1c2ccccc2c2ccccc21,97.5% (inactive)
17,CCCCCCCCC(=O)Nc1ccc(O)cc1,87.1% (inactive)
18,CCCCN(CCCC)c1ccc(C(=O)O)cc1,86.3% (inactive)
19,CCCCCCCCCCCCCCCCCCOP(=O)(O)O,107% (inactive)
20,COC1=CC(c2ccc[nH]2)=N/C1=C\c1[nH]c(C)c(C(=O)CCCCC(=O)NC(C)(C)C)c1C,-18.2% (active)

row,Compound,growth
1,O=C(CCC(=O)N(CCO)CCO)N(CCO)CCO,99.5% (inactive)
2,O=C(CCl)NC1c2ccccc2Oc2ccccc21,84.4% (inactive)
3,O=P(OCCCl)(OCCCl)C(O)c1ccccc1Cl (centres undefined),102% (inactive)
4,Oc1ccc(Br)cc1/C=N/NC(=S)NC12CC3CC(CC(C3)C1)C2,27.9% (inactive)
5,O=C1C(=O)c2ccccc2C(O)=C1CCCc1ccc(Oc2ccccc2)cc1,90.7% (inactive)
6,O=C(O)COc1ccc([N+](=O)[O-])cc1Cl,103% (inactive)
7,CC(=O)N(N=O)c1ccc([N+](=O)[O-])cc1Cl,130% (inactive)
8,COC(=O)c1cc(Nc2ccc(O)c3c2C(=O)c2c([N+](=O)[O-])ccc(O)c2C3=O)cc(C(=O)OC)c1,60.4% (inactive)
9,COC(=O)C(N)CC(C)C (centres undefined),90.6% (inactive)
10,CC(C)(CNC1CCCCC1)OC(=O)c1ccccc1,104% (inactive)
11,COc1ccc(-c2nnc(SCC(=O)Nc3ccc(C(=O)/C=C/c4cc(OC)c(OC)c(OC)c4)cc3)n2-c2ccccc2)cc1OC,-42.5% [100 µM] (active)
12,CCCCCCC(C(=O)OCC)(C(=O)OCC)C1CCCCCC1,102% (inactive)
13,O=C(NC1CCN(Cc2ccccc2)CC1)c1cc(-c2cccnc2)nc2ccc(Cl)cc12,81.6% (inactive)
14,CC(=O)CC(=O)OC/C=C(/C)CCC=C(C)C,108% (inactive)
15,CCn1cnc(C[C@H](NC(=O)[C@@H](NC(=O)Nc2cc(C(F)(F)F)cc(C(F)(F)F)c2)C(C)C)C(=O)OC)c1,-98.7% [100 µM] (active)
16,CN(C)CCOC(=O)C(C)(C)C,102% (inactive)
17,CCCCCCCCCCCCCCCCNC(=S)N/N=C/c1ccc(O)cc1O,57.8% (inactive)
18,CC(=O)C(CO)C(=O)Nc1ccccc1 (centres undefined),109% (inactive)
19,COC(=O)[C@H](Cc1cn(C)cn1)NC(=O)[C@H](Cc1c[nH]c2ccccc12)NC(=O)Nc1cc(C(F)(F)F)cc(C(F)(F)F)c1,-66.2% [100 µM] (active)
